Format in all cases: functional
Assay [1] concerns Plasmodium falciparum. Kind of assay: GSK_TCMDC: Inhibition of Plasmodium falciparum 3D7 in whole red blood cells, using parasite LDH activity as an index of growth. Test compounds present at 2uM.
For assay [2], the system named is Plasmodium falciparum. The experiment in a line: GSK_TCMDC: Inhibition of Plasmodium falciparum Dd2 in whole red blood cells, using parasite LDH activity as an index of growth. Test compounds present at 2uM.
The subject of assay [3] is HepG2. The experiment in a line: GSK_TCMDC: Percent inhibition of human HepG2 cell line. Test compounds present at 10uM.

In general, Inhibition refers to how much of the control response was suppressed. A higher Inhibition goes with a response far below the control.

`O=C(Cc1cccc(Cl)c1)Nc1ccc(N2CCC(NCc3ccc4ncccc4c3)CC2)cc1`: the values for the Inhibition in assay [1], in assay [2] and in assay [3] were 81%, 8% and 10%, respectively.
Regarding `Cn1cnc2c(Nc3ccncc3)nc(-c3ccc(OC(F)(F)F)cc3)nc21.O=C(O)C(F)(F)F`, the Inhibition in assay [1] was determined as 100%; in assay [2], 65%; in assay [3], 28%.
In the case of `COCCNCc1cccc(-c2cccc(CNC3CCN(Cc4ccccc4)CC3)c2)c1.O=C(O)C(F)(F)F`, the Inhibition in assay [1] was determined as 100%; in assay [2], 99%; in assay [3] it was 28%.
As to `Cc1noc(-c2ccc3c(c2)CCN(CCC2CCC(NC(=O)/C=C/c4cccc(Cl)c4)CC2)CC3)n1.Cl` (stereo unspecified), the values for the Inhibition in assay [1], in assay [2] and in assay [3] were 86%, 24% and 37%, respectively.
Regarding `CCOc1cc(C(=O)NC2CC(C)(C)NC(C)(C)C2)ccc1-c1nc2cc(Cl)ccc2[nH]1`, the Inhibition in assay [1] turned out to be 100%; in assay [2], 64%; in assay [3], 46%.
The corresponding values for `CN(C)CCCn1c(C(=O)OC(c2ccccc2)c2ccccc2)cc2cc(OCc3ccccc3)ccc21` are 82%, 85% and 12%.
The corresponding values for `CCCCCCN1CCCN(Cc2ccc(C(=O)Nc3cccc(CC)c3)cc2)CC1.O=C(O)C(F)(F)F` are 85%, 54% and 31%.
With `O=C(Nc1cccc(-c2cccc(F)c2)c1)C1CCN(Cc2ccc(O)cc2)CC1`, the Inhibition in assay [1] was 87%; in assay [2], 2%; in assay [3], 13%.
The corresponding values for `Cc1[nH]c(C)c(-c2ccc(OCCOc3ccc(C(F)(F)F)cn3)cc2)c(=O)c1Br` are 97%, 97% and 25%.
For the compound `CC(CN(C)C)C(=O)Nc1cccc(-c2ccc(-c3nc4cc(C(F)(F)F)ccc4[nH]3)cc2)c1` (stereo unspecified), the results for the Inhibition in assay [1], in assay [2] and in assay [3] were 99%, 97% and 26%, respectively.
The corresponding values for `CC1CC(C)CN(CC(O)CNC(=O)Nc2ccc(Br)cc2)C1.O=C(O)C(F)(F)F` (stereo unspecified) are 94%, 44% and 13%.
The corresponding values for `COc1ccc2nccc([C@@H](O)CN3CCC(NCc4ccc5scnc5c4)CC3)c2c1.O=C(O)C(=O)O` are 100%, 93% and 17%.
The corresponding values for `CN(C(=O)C1(c2ccc(Cl)cc2)CC1)C1CCN(CCCCCNC(=O)/C=C/c2ccc(Cl)c(Cl)c2)CC1` are 88%, 0% and 91%.
As to `CCC[C@@H]([C@@H](Cc1ccc(C)s1)C(=O)N[C@@H](CNC(C)=O)C(=O)Nc1nccs1)N(O)C=O`, the Inhibition in assay [1] was 97%; in assay [2], 96%; in assay [3], 0%.
The corresponding values for `COCCNCc1ccc(-c2cccc(CN(C(=O)NCCc3ccccc3)C3CCN(Cc4ccccc4)CC3)c2)cc1.O=C(O)C(F)(F)F` are 88%, 90% and 25%.
The corresponding values for `CCc1ccc(-c2nc3cc(NC(=O)c4cc([N+](=O)[O-])cc([N+](=O)[O-])c4)ccc3o2)cc1` are 93%, 12% and 12%.
Consider `COc1ccc2nc(C)cc(NCc3ccc4ccccc4c3)c2c1.Cl`, for which the Inhibition was 100% in assay [1], 75% in assay [2] and 21% in assay [3].
`O=C(COc1ccccc1)NC1CCN(c2ccnc3cc(Cl)ccc23)C1.O=C(O)C(F)(F)F` (stereo unspecified): the Inhibition in assay [1] was found to be 100%; in assay [2], 35%; in assay [3], 22%.
The corresponding values for `COc1ccc(-c2ccc(S(=O)(=O)Nc3cc4c(cc3OC(C)C)CCN(C)CC4)cc2)cc1.Cl` are 98%, 2% and 16%.
The corresponding values for `O=C(NCCCCN1CCC(c2ccc3ccccc3c2O)CC1)c1ccc(NC(=O)c2ccc(Cl)cc2)cc1` are 100%, 89% and 34%.
As for `c1ccn2c(Sc3ncnc4sccc34)ncc2c1`, the values for the Inhibition in assay [1], in assay [2] and in assay [3] were 100%, 100% and 0%, respectively.
Turning to `Cc1cc(N[C@@H](Cc2ccccc2)C(=O)NCCCOC(C)C)nc(NCCc2ccc(F)cc2)n1.O=C(O)C(F)(F)F`, the Inhibition is 100% in assay [1], 36% in assay [2] and 15% in assay [3].
Regarding `Cc1cccc2nc(-c3ccc(-c4cccc(CN5CCC(CCN6CCCCC6)CC5)c4)s3)[nH]c12.O=C(O)C(F)(F)F`, the figures for the Inhibition in assay [1], in assay [2] and in assay [3] were 100%, 100% and 99%, respectively.
Turning to `Cc1ccc(C(C#N)c2ccc3c(C(F)(F)F)cc(C(F)(F)F)nc3n2)cc1` (stereo unspecified), the Inhibition in assay [1] is 96%; in assay [2], 36%; in assay [3], 14%.
For the compound `Br.c1cc(Nc2nc(-c3ccc(-c4csc(Nc5ccncc5)n4)cc3)cs2)ccn1`, the Inhibition is reported as 100% in assay [1], 99% in assay [2] and 91% in assay [3].
The corresponding values for `CN1CCC(NCc2ccc(-c3cccc(-c4nc5ccccc5[nH]4)c3)cc2)CC1.O=C(O)C(F)(F)F` are 100%, 96% and 50%.
The corresponding values for `COc1ccc2c(N/N=C/c3ccc([N+](=O)[O-])cc3)ccnc2c1` are 100%, 98% and 0%.

Source of the values: ChEMBL document CHEMBL1157539, “Thousands of chemical starting points for antimalarial lead identification” (Nature, 2010).
